The values that follow come from PubChem BioAssay (NCATS).

Inconclusive results are not listed. Entries that show only a call come without a potency. Calls of active or inactive are those of the source. The call rests on the fitted dose curve; in most records, active means well fitted curve in the direction sought with a large enough effect; inconclusive means small, poorly fitted or top-dose-only effect, or another doubt; inactive means no such curve, though single readings can be large; an effect the other way counts as inactive or inconclusive.
Potency means the concentration at half of the fitted maximal effect.

One experiment can be described thus: qHTS of pediatric cancer cell lines to identify multiple opportunities for drug repurposing: Primary screen for control Hh wild type fibroblast cells (AID 1347106). Further: nearly all actives have a fitted effect of over 55% in size.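 On activity change, negative = cytotoxic: a drop in luminescence marks cytotoxicity and a rise apparent proliferation.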 As to conditions: Hh wild-type fibroblast viability, CellTiter-Glo luminescence, 48 h; series mostly up to 46 µM. The method in brief:
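Viability after 48 h compound treatment at 37C, 500-1,000 cells/well, read as ATP luminescence with CellTiter-Glo. Primary screens used 11-point (MIPE, 0.78 nM-46 µM) or 8-point (NPC, 0.59 nM-46 µM) final concentrations; follow-up screens used 11-point dilutions.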
On the technique in general: qHTS replaces the single test concentration by a dilution series.
In the case of `CC(C)c1ccc(Cn2ccc3c4c(N)nc(NC5CC5)nc4ccc32)cc1`, the Potency entry was “inactive”.
In the case of `c1nc2nc(Nc3ccc(N4CCOCC4)cc3)nc(NC3CCCCC3)c2[nH]1`, the Potency entry is “inactive”.
The same measure, in the same setting: with `COc1cc2c(Oc3ccc4[nH]c(C)cc4c3F)ncnc2cc1OCCCN1CCCC1` the figure was 26.4 µM (active); with `Nc1ccn([C@@H]2CS[C@H](CO)O2)c(=O)n1`, “inactive”; with `Cc1ccc(S(=O)(=O)Nc2cc(Cl)ccc2C(=O)Nc2nc(-c3ccccc3)cs2)cc1`, “inactive”.
The same measure, in the same setting: the result for `CC(C)Nc1cc(C(F)(F)F)cc2nc(NC(=O)c3cccnc3)nn12` reads “inactive”; that for `OCc1ccc(-c2ccc(-c3ccc(CO)s3)o2)s1`, “inactive”.
`C=CC(=O)Nc1cc2c(Nc3ccc(F)c(Cl)c3)ncnc2cc1OCCCN1CCOCC1`: the Potency result is “inactive”.
Take `Cc1ccc(NC(=O)C2(c3ccc4c(c3)OC(F)(F)O4)CC2)nc1-c1cccc(C(=O)O)c1`: the Potency is 11.8 µM (active).
`COc1ccc(CC2c3cc(OC)c(OC)cc3CC[N+]2(C)CCC(=O)OCCCCCOC(=O)CC[N+]2(C)CCc3cc(OC)c(OC)cc3C2Cc2ccc(OC)c(OC)c2)cc1OC` (stereo not given): the activity change, negative = cytotoxic was -1.39% [at 9.22 µM] (inactive).
Consider `Cc1cc(Nc2cc(N3CCN(C)CC3)nc(C=Cc3ccccc3)n2)n[nH]1`, for which the Potency is 38.2 µM (active).
Consider `COc1cc(C)c(Sc2cnc(NC(=O)c3ccc(CNC(C)C(C)C)cc3)s2)cc1C(=O)N1CCN(C(C)=O)CC1` (stereo not given), for which the Potency result is “inactive”.
Same read-out and setting: the result for `O=c1c2ccccc2nc2n1CCc1c-2[nH]c2ccccc12` reads “inactive”; that for `Nc1ccc(S(=O)(=O)Nc2ncccn2)cc1`, “inactive”; that for `CC(=O)OCCN1C(=O)c2c(C)nc3ccc(S(=O)(=O)N4CCOCC4)cc3c2C1=O`, “inactive”.
Consider `O=C(CCCCCCNC(=O)c1cnc(N(c2ccccc2)c2ccccc2)nc1)NO`, for which the Potency result is “inactive”.
On the same count and under the same terms, the result for `O=C1CCC[C@@H]2[C@H]3CCC[N+]4([O-])CCC[C@@H](CN12)[C@@H]34` (stereo not given in full) reads “inactive”; that for `COc1ccc(CC2SC(=O)NC2=O)cc1C(=O)NCc1ccc(C(F)(F)F)cc1` (stereo not given), “inactive”; that for `Nc1nccc(Oc2ccc(NC(=O)c3c[nH]cc(-c4ccc(F)cc4)c3=O)cc2F)c1Cl`, “inactive”.
The same measure, in the same setting: the result for `CC1COC2(CCN(c3nc(=O)c4cc(C(F)(F)F)cc([N+](=O)[O-])c4s3)CC2)O1` (stereo not given) reads “inactive”; that for `Cc1coc2c1C(=O)C(=O)c1c-2ccc2c1CCCC2(C)C`, “inactive”; that for `COc1c(N2C[C@@H]3CCCN[C@H]3C2)c(F)cc2c(=O)c(C(=O)O)cn(C3CC3)c12`, “inactive”.
Same read-out and setting: with `O=C(O)CCCc1c[nH]c2ccccc12` the entry was “inactive”; with `O=C(O)[C@H](Cc1c[nH]c2ccccc12)N1C(=O)c2ccccc2C1=O`, “inactive”.
Turning to `COc1ccc2c(c1)CC[C@@H](CN(C)CC(=O)O)[C@H]2c1ccccc1`, the Potency result is “inactive”.
As for `O=c1[nH]c(=O)n(C2CCCO2)cc1F` (stereo not given), the Potency entry is “inactive”.
Same read-out and setting: the result for `Nc1nc(-c2nn(Cc3ccccc3F)c3ncccc23)nc(N)c1N1CCOCC1` reads “inactive”.
For the molecule `O=C(O)Cn1nnc(-c2cc(N3CCC(Oc4cc(F)ccc4Br)CC3)no2)n1`, the Potency entry was “inactive”.
Take `COc1cc2c(cc1-c1c(C)noc1C)ncc1[nH]c(=O)n([C@H](C)c3ccccn3)c12`: the Potency is 16.6 µM (active).
As for `Cc1cn2cc(C(=O)N(C)CCO)cc(N[C@@H]3CCOc4cccc(C)c43)c2n1`, the Potency result was “inactive”.
For `CN1c2cc(O)c(N=NC(N)=O)cc2CC1S(=O)(=O)O` (stereo not given), the Potency entry is “inactive”.
As to `O=C(O)CO.[NH2-].[NH2-].[Pt+2]`, the Potency result was “inactive”.
In the case of `CN(C)c1nc(Cc2ccc(NC(=O)c3ccc4ccccc4c3)cc2)nc(Cl)c1CC(=O)O`, the Potency result is “inactive”.
Still for that read-out and setting: with `Cn1c(CNc2ccc(C(=N)N)cc2)nc2cc(C(=O)N(CCC(=O)O)c3ccccn3)ccc21` the entry was “inactive”; with `CCN(CC)CCNC(=O)c1ccc2nc(-c3ccccc3)c(-c3ccc(CN4CCC(n5c(=O)[nH]c6ccccc65)CC4)cc3)nc2c1`, 9.35 µM (active).

A short description of the next experiment: qHTS of pediatric cancer cell lines to identify multiple opportunities for drug repurposing: Primary screen for Rh30 cells (AID 1347107). Further: nearly all actives have a fitted effect of over 75% in size. The following applies: Rh30 rhabdomyosarcoma viability, CellTiter-Glo luminescence, 48 h; series mostly up to 46 µM. In outline: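 Cells (500-1,000/well) in growth media were settled 5 h at 37 degrees C, then given compounds for 48 h. Viability was read as CellTiter-Glo luminescence. Primary runs used MIPE at 11 points (0.78 nM-46 µM) and NPC at 8 points (0.59 nM-46 µM); follow-ups used 11 points.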
For `CC(C)c1ccc(Cn2ccc3c4c(N)nc(NC5CC5)nc4ccc32)cc1`, the Potency is 18.7 µM (active).
Same read-out and setting: the result for `c1nc2nc(Nc3ccc(N4CCOCC4)cc3)nc(NC3CCCCC3)c2[nH]1` reads 11.8 µM (active).
Consider `COc1cc2c(Oc3ccc4[nH]c(C)cc4c3F)ncnc2cc1OCCCN1CCCC1`, for which the Potency was 23.5 µM (active).
The same measure, in the same setting: the result for `Nc1ccn([C@@H]2CS[C@H](CO)O2)c(=O)n1` reads “inactive”; that for `Cc1ccc(S(=O)(=O)Nc2cc(Cl)ccc2C(=O)Nc2nc(-c3ccccc3)cs2)cc1`, “inactive”; that for `CC(C)Nc1cc(C(F)(F)F)cc2nc(NC(=O)c3cccnc3)nn12`, “inactive”.
Still for that read-out and setting: the result for `OCc1ccc(-c2ccc(-c3ccc(CO)s3)o2)s1` reads 16.6 µM (active); that for `C=CC(=O)Nc1cc2c(Nc3ccc(F)c(Cl)c3)ncnc2cc1OCCCN1CCOCC1`, 18.7 µM (active).
Still for that read-out and setting: the result for `Cc1ccc(NC(=O)C2(c3ccc4c(c3)OC(F)(F)O4)CC2)nc1-c1cccc(C(=O)O)c1` reads “inactive”.
For the molecule `COc1ccc(CC2c3cc(OC)c(OC)cc3CC[N+]2(C)CCC(=O)OCCCCCOC(=O)CC[N+]2(C)CCc3cc(OC)c(OC)cc3C2Cc2ccc(OC)c(OC)c2)cc1OC` (stereo not given), the activity change, negative = cytotoxic was 18.3% [at 9.22 µM] (inactive).
As for `Cc1cc(Nc2cc(N3CCN(C)CC3)nc(C=Cc3ccccc3)n2)n[nH]1`, the Potency is 34 µM (active).
Same read-out and setting: with `COc1cc(C)c(Sc2cnc(NC(=O)c3ccc(CNC(C)C(C)C)cc3)s2)cc1C(=O)N1CCN(C(C)=O)CC1` (stereo not given) the figure was 8.33 µM (active); with `O=c1c2ccccc2nc2n1CCc1c-2[nH]c2ccccc12`, “inactive”; with `Nc1ccc(S(=O)(=O)Nc2ncccn2)cc1`, “inactive”.
The same measure, in the same setting: the result for `CC(=O)OCCN1C(=O)c2c(C)nc3ccc(S(=O)(=O)N4CCOCC4)cc3c2C1=O` reads “inactive”; that for `O=C(CCCCCCNC(=O)c1cnc(N(c2ccccc2)c2ccccc2)nc1)NO`, 14.8 µM (active).
The same measure, in the same setting: with `O=C1CCC[C@@H]2[C@H]3CCC[N+]4([O-])CCC[C@@H](CN12)[C@@H]34` (stereo not given in full) the entry was “inactive”; with `COc1ccc(CC2SC(=O)NC2=O)cc1C(=O)NCc1ccc(C(F)(F)F)cc1` (stereo not given), “inactive”; with `Nc1nccc(Oc2ccc(NC(=O)c3c[nH]cc(-c4ccc(F)cc4)c3=O)cc2F)c1Cl`, “inactive”.
For the molecule `CC1COC2(CCN(c3nc(=O)c4cc(C(F)(F)F)cc([N+](=O)[O-])c4s3)CC2)O1` (stereo not given), the Potency entry was “inactive”.
On the same count and under the same terms, the result for `Cc1coc2c1C(=O)C(=O)c1c-2ccc2c1CCCC2(C)C` reads “inactive”; that for `COc1c(N2C[C@@H]3CCCN[C@H]3C2)c(F)cc2c(=O)c(C(=O)O)cn(C3CC3)c12`, “inactive”; that for `O=C(O)CCCc1c[nH]c2ccccc12`, “inactive”.
On the same count and under the same terms, the result for `O=C(O)[C@H](Cc1c[nH]c2ccccc12)N1C(=O)c2ccccc2C1=O` reads “inactive”; that for `COc1ccc2c(c1)CC[C@@H](CN(C)CC(=O)O)[C@H]2c1ccccc1`, “inactive”; that for `O=c1[nH]c(=O)n(C2CCCO2)cc1F` (stereo not given), “inactive”.
On the same count and under the same terms, with `Nc1nc(-c2nn(Cc3ccccc3F)c3ncccc23)nc(N)c1N1CCOCC1` the entry was “inactive”; with `O=C(O)Cn1nnc(-c2cc(N3CCC(Oc4cc(F)ccc4Br)CC3)no2)n1`, “inactive”.
Take `COc1cc2c(cc1-c1c(C)noc1C)ncc1[nH]c(=O)n([C@H](C)c3ccccn3)c12`: the Potency was 23.5 µM (active).
As to `Cc1cn2cc(C(=O)N(C)CCO)cc(N[C@@H]3CCOc4cccc(C)c43)c2n1`, the Potency result is “inactive”.
On the same count and under the same terms, the result for `CN1c2cc(O)c(N=NC(N)=O)cc2CC1S(=O)(=O)O` (stereo not given) reads “inactive”; that for `O=C(O)CO.[NH2-].[NH2-].[Pt+2]`, “inactive”; that for `CN(C)c1nc(Cc2ccc(NC(=O)c3ccc4ccccc4c3)cc2)nc(Cl)c1CC(=O)O`, “inactive”.
Same read-out and setting: the result for `Cn1c(CNc2ccc(C(=N)N)cc2)nc2cc(C(=O)N(CCC(=O)O)c3ccccn3)ccc21` reads “inactive”; that for `CCN(CC)CCNC(=O)c1ccc2nc(-c3ccccc3)c(-c3ccc(CN4CCC(n5c(=O)[nH]c6ccccc65)CC4)cc3)nc2c1`, 18.7 µM (active).
